Source: PubChem (National Center for Advancing Translational Sciences (NCATS))
HCV inh – blocks hepatitis C virus. Huh7.5.1 HCVcc-Cre infection, luciferase reporter, 44 h. Potency, µM (highest dose often 41.8 µM), inactives show top-dose activity change, negative = inhibition, hits mostly inhibitors. 3.4% of 340,000 active. AID 651820
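Reporter virus HCVcc-Cre (~0.5 moi) infects cells exposed to compound; seeding density 1,000 cells/well with 4 h settling beforehand. Luminescence, 15 sec read, taken 44 h post-infection following a 15 min RT substrate incubation.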
Pf growth 48h – P. falciparum growth inhibition at 48 hours (one generation). P. falciparum luciferase growth in erythrocytes, 48 h. Potency, µM (series often up to 28.7 µM), without a hit: at the highest dose activity change, negative = inhibition, usual class: inhibitors. 5.9% of 310,000 active
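Luminescence readout; reporter = integrated firefly luciferase in P. falciparum. RBC culture at 2% hematocrit, 0.1% parasitemia final, 37 C/5% CO2; decreased signal taken as growth inhibition.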
AMA1-RON2 inh – AMA1-RON2 (P. falciparum) interaction inhibition | AlphaScreen AMA1-biotinylated RON2 peptide binding | Potency, µM (top dose mostly 58.2 µM), inactives show top-dose activity change, negative = inhibition, actives largely listed as inhibitors | 0.2% of 360,000 active | AID 720542;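 also: 0% = vehicle wells and -100% = peptide control; nearly all actives have a fitted effect of over 45% in size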
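AMA1 (3D7) with his tag at 25 nM final met compounds first, then biotinylated RON2 peptide at 25 nM; detection used donor plus acceptor beads, 10 µg/mL apiece, read by AlphaScreen after 30 min at room temperature.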
AmpC detergent – AmpC beta-lactamase inhibition with detergent present; Potency, µM (series often up to 114 µM), for inactives: top-dose activity change, negative = inhibition, actives largely listed as inhibitors; AmpC hydrolysis of nitrocefin, absorbance 480 nm, 0.01% Triton; AID 485294; 0.041% of 370,000 active; P00811;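 also: 0% = no-compound wells and -100% = no-enzyme wells; nearly all actives have a fitted effect of over 25% in size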
Target sequence (P00811 whole entry, looked up): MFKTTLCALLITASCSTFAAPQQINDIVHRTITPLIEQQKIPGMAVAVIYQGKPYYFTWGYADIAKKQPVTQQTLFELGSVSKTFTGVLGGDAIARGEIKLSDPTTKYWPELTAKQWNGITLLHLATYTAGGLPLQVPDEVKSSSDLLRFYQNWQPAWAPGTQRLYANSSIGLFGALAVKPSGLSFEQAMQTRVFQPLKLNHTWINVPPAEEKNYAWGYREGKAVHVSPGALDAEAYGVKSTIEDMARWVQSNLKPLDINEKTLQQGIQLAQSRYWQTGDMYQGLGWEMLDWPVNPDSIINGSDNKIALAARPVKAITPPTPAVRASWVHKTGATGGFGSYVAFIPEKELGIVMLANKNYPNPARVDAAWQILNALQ
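AmpC (5.3 nM in the dispensed reagent) in 20 mM phosphate pH 7.0 with 0.01% (detergent screen) or 0.0001% Triton X-100 was preincubated with compounds for 15 min at room temperature. Nitrocefin was then added from an 800 uM solution, and hydrolysis was followed at 480 nm.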
Pf growth 96h – P. falciparum growth inhibition at 96 hour, primary screen for plastid delayed-death inhibitors; P. falciparum luciferase reporter growth, 96 h; AID 504834; 6.9% of 320,000 active; Potency, µM (series often up to 28.7 µM), inactives show at the top dose activity change, negative = inhibition, actives largely listed as inhibitors
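Infected RBCs, 2% Hct / 0.05% parasitemia final; luciferase-reporter P. falciparum; cpd 96 h, 37 C, 5% CO2; luciferase detection reagent; luminescence.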
AmpC no deterg – AmpC beta-lactamase inhibition without detergent. P00811. AmpC nitrocefin hydrolysis, absorbance 480 nm, 0.0001% Triton. Potency, µM (highest dose often 57.1 µM), inactives show at the highest dose activity change, negative = inhibition, most hits filed as inhibitors. 0.52% of 330,000 active. AID 485341;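 also: plate controls were no compound for no effect and no enzyme for full effect; nearly all actives have a fitted effect of over 20% in size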
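20 mM phosphate pH 7.0 + 0.01% (detergent screen) or 0.0001% Triton X-100; 5.3 nM AmpC reagent; cpd preinc 15 min RT; nitrocefin (800 uM stock) to start; A480 q20 s × 4 min; Activity was normalised to no-enzyme and no-compound control wells.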
An asterisk follows results filed as active; ? = inconclusive; . = no result given; [ ] = another dose, or the depositor's remark. Most compounds without a hit are left out; they make up all but 11% or so of the library. Calls follow the shape of the dose curve; as a rule, active = well fitted curve in the direction sought with a large enough effect; inconclusive = small, poorly fitted or top-dose-only effect, or another doubt; inactive = no such curve, though single readings can be large; an effect the other way counts as inactive or inconclusive. Unless noted, % is scaled to controls: 0 for no effect and ±100 for the full control effect; potency is read from the fitted curve at half-maximal effect.

SMILES	HCV inh	Pf growth 48h	AMA1-RON2 inh	AmpC detergent	Pf growth 96h	AmpC no deterg
CC(=O)c1ccccc1-c1csc2ncnc(Sc3nnnn3C)c12	.	12µM*	.	6%	4.1µM*	-11%
Cc1cc(O)c(C(c2ccc(Cl)cc2)N2CCN(c3ccccc3)CC2)c(=O)n1Cc1ccco1 (centres undefined)	.	.	.	15%	.	.
COc1cc2c3nnc(-c4ccc(F)cc4)c-3cn(Cc3cccc(C)c3)c2cc1OC	7%	0.59µM*	0%	-18%	0.47µM*	-32%
Cn1cc(S(=O)(=O)c2ccccc2)c(=O)c2cc(F)c(N3CCN(c4ccccc4)CC3)cc21	.	.	.	-1%	.	.
CN(C(=O)CSc1nncn2c1cc1occc12)c1ccccc1	.	.	.	-3%	.	.
CSc1cc(-c2ccccc2)n(Cc2c(Cl)cccc2Cl)c(=O)c1C#N	6%	.	5%	2%	4%	-26%
CCCCn1c(=O)c2c(O)cc(=O)oc2c2ccccc21	8%	42%	11%	-1%	?	-16%
CC(C)Nc1ccc(-c2nc(-c3ccncc3)no2)cc1[N+](=O)[O-]	.	.	.	23%	.	.
CCOC(=O)C1CCCN(c2c(NCCc3ccc(C)cc3)c(=O)c2=O)C1 (centres undefined)	14%	?	-1%	-2%	-25%	-8%
CCCCN1C(=O)CN(C2CCCCCC2)C(=O)C1c1ccc(OCC)c(OC)c1 (centres undefined)	.	.	.	5%	.	.
CN(C(=O)/C=C/c1ccc([N+](=O)[O-])s1)c1ccccc1	22µM*	?	14%	-5%	?	-12%
COc1cc(-c2noc(C3CC(=O)N(c4cc(C)ccc4C)C3)n2)cc(OC)c1OC (centres undefined)	.	.	.	16%	.	.
CCn1c2ccccc2c2cc(/C=N/NC(=O)c3cc(O)cc(O)c3)ccc21	?	?	-7%	3%	15%	-3%
CN(C)S(=O)(=O)Oc1ccc(Cl)cc1C(=O)Nc1cccc(C(F)(F)F)c1	11µM*	?	-1%	-1%	?	30%
Cc1ccc(-n2nc(C)c3nc(CCC(=O)Nc4ccc(F)cc4)c(=O)n(C)c32)cc1	.	.	.	14%	.	.
COc1cccc(/C=N/Nc2ccnc(=O)[nH]2)c1O	2.2µM*	0.29µM*	-24%	3%	0.23µM*	-6%
COc1cccc(CN2CCCN(CC(=O)Nc3ccc4c(c3)OCCO4)S2(=O)=O)c1	.	.	.	4%	.	.
CCN(c1ccc(C)cc1C)S(=O)(=O)c1nnc(NC(=O)C(C)C)s1	-8%	13µM*	-2%	1%	-6%	-26%
COc1ccc(/C=N/Nc2nc(-c3cccnc3)nc3ccccc23)cc1OC	-23%	6.6µM*	97%	-6%	?	137%
C[C@]12CC[C@H]3[C@@H](CCC4=CC(=O)CC[C@@]43C)[C@@H]1CC[C@@H]2C(=O)CO	?	12µM*	-6%	-13%	9.3µM*	-7%
COC(=O)C1=C(C)N(C)C(C)=C(C(=O)OC)C1c1ccccc1C	0%	?	1%	-17%	-3%	23%
COc1ccc(S(=O)(=O)Cc2ccc(C(=O)N3CCN(c4cc(C)ccc4C)CC3)o2)cc1	-7%	7%	-10%	?	4.7µM*	130%
O=C(Oc1ccc(N(C(=O)c2ccncc2)S(=O)(=O)c2ccc(Cl)cc2)cc1)c1ccncc1	-21%	10%	-6%	0%	2.6µM*	78%
CCCS(=O)(=O)N1CCC(C(=O)NCCC(C)C)CC1	4%	5%	-4%	10%	33%	-14%
COc1ccc(NC(=O)Cn2cnc3ccc(S(=O)(=O)N4CCC(C)CC4)cc3c2=O)cc1OC	.	.	.	-7%	.	.
SMILES	HCV inh	Pf growth 48h	AMA1-RON2 inh	AmpC detergent	Pf growth 96h	AmpC no deterg
CCCNS(=O)(=O)c1cc(-c2nnc3c4ccccc4c(C)nn23)ccc1OC	.	.	.	18%	.	.
COc1cccc(-n2c(SCC(=O)NC3CCCC3)nnc2-c2ccco2)c1	13%	2.1µM*	-10%	4%	-2%	-2%
CCc1cc[n+](C2=C([O-])c3ccccc3C(=O)/C2=N\S(=O)(=O)c2cccs2)cc1	5µM*	4.1µM*	?	?	?	-22%
COc1ccccc1N1CCN(C(=O)c2ccccc2Oc2ccccc2)CC1	?	13µM*	-3%	6%	?	126%
CC1CN(C(=O)CCC(=O)Nc2cc(F)ccc2F)c2ccccc2S1 (centres undefined)	.	.	.	-14%	.	.
CCCS(=O)(=O)N1CCC(C(=O)NCCCOCC)CC1	12%	40%	-21%	4%	15µM*	-4%
COc1ccc(CNc2nc(C)c([N+](=O)[O-])c(C)c2C#N)cc1	-4%	-27%	-22%	1%	?	?
COc1ccc(-c2cc(-c3ccccc3)nc(SCC(=O)Nc3ncc(C)s3)c2C#N)cc1	?	8.3µM*	-12%	-3%	?	-26%
Oc1cccc2ccc[n+](CC(O)Cn3c4ccccc4c4ccccc43)c12 (centres undefined)	22µM*	1µM*	1%	?	?	44%
CCCCCn1c(CNC(=O)c2ccccc2)nc2ccccc21	.	.	.	6%	.	.
Cc1ccc(CNC(=O)c2cc(S(=O)(=O)N3CCCCC3)ccc2N2CCOCC2)cc1	?	8.3µM*	4%	6%	?	81%
Cc1ccc(C2C3=C(CC(C)(C)CC3=O)N=C3c4ccccc4C(=O)C32)cc1 (centres undefined)	?	8.3µM*	?	1%	17%	-48%
O=C(O)c1cccc(NC(=O)c2ccc(N3C(=O)c4ccc(C(=O)Nc5cccc(C(=O)O)c5)cc4C3=O)cc2)c1	19%	26%	-1%	5%	35%	-21%
O=C(Nc1cccc([N+](=O)[O-])c1)c1cc2ccccc2cc1O	5.6µM*	5.2µM*	44%	0%	1.9µM*	13µM*
COc1cccc(/C=C2/Sc3ccc(C(=O)NCCN4CCCCCC4)cc3NC2=O)c1	5.6µM*	?	4%	-15%	?	102%
COc1cccc(-c2nc3c(c(SCc4ccccc4)n2)Cc2c(CO)cnc(C)c2O3)c1	.	.	.	19%	.	.
CCN(c1ccc(N=Cc2c(O)n(Cc3ccc(OC)cc3)c(=O)c3ccccc23)cc1)C(C)C	30%	?	-13%	-11%	1.5µM*	-21%
Clc1ccc(CN2CC[C@H]3C=CCc4cccc(c43)C2)cc1	-20%	3.7µM*	-10%	1%	1.9µM*	-14%
CCCOc1ccc(-c2nonc2NC(=O)COc2ccc(C)cc2)cc1OCCC	.	.	.	9%	.	.
CCCn1c(NC(=O)c2ccc(F)cc2)nc2ccccc21	-4%	0%	81%	-6%	0%	-9%[11.4 µM]
